Compound activity from PubChem BioAssay.
Pf Dd2 inh: blocks growth of Plasmodium falciparum Dd2 parasites | P. falciparum Dd2 growth, SYBR Green, 72 h; stronger effect = lower value | 2.3% of 94,000 active | activity change, % at 10 µM; in the data active means activity change below about -80%
C diff growth: blocks growth of Clostridium difficile; 0.25% of 86,000 active; Clostridium difficile clinical isolate growth, OD600, 24 h; stronger effect = lower value; AID 1259249; growth activity, negative = inhibition, % at 16 µg/mL (by protocol);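 active means mean growth activity at or below -80% and every replicate also at or below -80%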;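 further: 0% = DMSO wells and -100% = levofloxacin 16 µg/mL wells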
T cruzi growth: inhibitors of T. cruzi proliferation; T. cruzi beta-gal in NIH3T3, GalScreen luminescence, 90 h; inhibition, % at 8.34 µM; 5.9% of 77,000 active; AID 624255;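 active means mean inhibition above about 93%, with at least 55% of replicates each passing it, limit read from the data, passing the limit was not always enough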
An asterisk follows results filed as active; ! = repeats disagree. Hits are enriched below; roughly 6.7% of the tested compounds scored in any of these assays.

How did C[C@H](CO)N1C[C@H](C)[C@@H](CN(C)Cc2ccncc2)OCCCC[C@H](C)Oc2ccc(NC(=O)Nc3cccc4ccccc34)cc2C1=O do in these assays?
Pf Dd2 inh: 27.4; C diff growth: -3.9; T cruzi growth: 42.7

Results for C[C@@H]1CN([C@@H](C)CO)C(=O)c2cc(NC(=O)Nc3ccc(F)cc3)ccc2O[C@@H](C)CCCCO[C@@H]1CN(C)Cc1ccc2c(c1)OCO2 ?
Pf Dd2 inh: -83.0*; C diff growth: 11.9; T cruzi growth: 74.9

Results for C[C@@H]1CCCCO[C@H](CN(C)Cc2ccc(C(F)(F)F)cc2)[C@@H](C)CN([C@@H](C)CO)C(=O)c2cc(NC(=O)Nc3ccc(C(F)(F)F)cc3)ccc2O1 ?
Pf Dd2 inh: -65.0; C diff growth: 5.2; T cruzi growth: 82.9

How did COc1ccc2c3c(n(C)c2c1)[C@@H](CO)N(C(=O)Nc1ccc(F)cc1)CC31CCN(Cc2ccccn2)CC1 do in these assays?
Pf Dd2 inh: -87.6*; C diff growth: -1.5

Results for C[C@@H]1CCCCO[C@@H](CN(C)CC2CC2)[C@H](C)CN([C@@H](C)CO)C(=O)c2cc(NC(=O)Nc3ccccc3)ccc2O1 ?
Pf Dd2 inh: 2.2; T cruzi growth: 82.5

What do the screens show for `C[C@H]1CN([C@@H](C)CO)C(=O)c2cc(NC(=O)Nc3ccccc3)ccc2O[C@@H]1CN(C)Cc1ccc(Oc2ccccc2)cc1`?
Pf Dd2 inh: -4.8; C diff growth: 2.1; T cruzi growth: 46.4

Results for CCCN1[C@@H]2c3ccc(-c4ccc(OC)cc4)c(=O)n3C[C@@H]2[C@@H](CO)[C@@H]1C(=O)NCC ?
Pf Dd2 inh: 4.1; C diff growth: 4.0; T cruzi growth: 17.8

Results for C[C@@H]1CCCCO[C@H](CN(C)Cc2ccc(Cl)c(Cl)c2)[C@@H](C)CN([C@@H](C)CO)C(=O)c2cc(NC(=O)Nc3ccc4c(c3)OCO4)ccc2O1 ?
Pf Dd2 inh: -90.6*; C diff growth: 9.8; T cruzi growth: 64.8

What do the screens show for `C[C@@H]1CN([C@H](C)CO)S(=O)(=O)c2ccc(C#Cc3ccccn3)cc2O[C@@H]1CN(C)CC1CC1`?
Pf Dd2 inh: -48.6; C diff growth: -8.9; T cruzi growth: 33.8

Results for COCC(=O)N1CC2(CCN(C(=O)NC(C)C)CC2)c2c(n(C)c3cc(OC)ccc23)[C@H]1CO ?
Pf Dd2 inh: -33.3; C diff growth: -7.3

What do the screens show for `C[C@@H]1CN([C@@H](C)CO)S(=O)(=O)c2ccc(C#CC3CC3)cc2O[C@@H]1CN(C)Cc1cccnc1`?
Pf Dd2 inh: -21.4; C diff growth: 5.3

How did CC(C)C#Cc1cnc2c(c1)C(=O)N([C@H](C)CO)C[C@H](C)[C@@H](CN(C)C(=O)Nc1ccc(F)cc1)O2 do in these assays?
Pf Dd2 inh: -41.8; C diff growth: -3.1; T cruzi growth: 59.4

Results for C[C@@H]1CN([C@H](C)CO)C(=O)c2cccc(NC(=O)CCCCCC(=O)Nc3ccccc3N)c2O[C@@H]1CN(C)C(=O)Nc1ccc(C(F)(F)F)cc1 ?
Pf Dd2 inh: -88.0*; C diff growth: -6.9

What do the screens show for `CCC(=O)Nc1ccc2c(c1)OC[C@H](C)N(Cc1nccs1)C[C@@H](C)[C@@H](OC)CN(C)C2=O`?
Pf Dd2 inh: -10.5; C diff growth: 0.4; T cruzi growth: -1.9

What do the screens show for `O=C(Nc1nccs1)[C@H]1[C@H](CO)[C@H]2Cn3c(ccc(-c4cncnc4)c3=O)[C@H]2N1CC1CCCC1`?
C diff growth: -6.6; T cruzi growth: -21.0

How did C/C=C/c1ccc2c(c1)[C@@H]1[C@@H](CCN1S(=O)(=O)c1ccc(C)cc1)[C@@H](CO)N2 do in these assays?
Pf Dd2 inh: -40.9; C diff growth: -1.4; T cruzi growth: 22.4

How did CCCC#Cc1ccc2c(c1)O[C@H](CN(C)C(=O)c1ccccc1F)[C@@H](C)CN([C@@H](C)CO)S2(=O)=O do in these assays?
Pf Dd2 inh: -78.8; C diff growth: 13.1; T cruzi growth: 74.5

What do the screens show for `C[C@H](CO)N1C[C@H](C)[C@@H](CN(C)Cc2ccc(-c3ccccc3)cc2)Oc2c(NC(=O)CCCCCC(=O)Nc3ccccc3N)cccc2C1=O`?
Pf Dd2 inh: -86.7*; C diff growth: -16.7

How did C[C@H]1CN([C@@H](C)CO)S(=O)(=O)c2ccc(C#Cc3ccccc3)cc2O[C@H]1CN(C)C(=O)C1CC1 do in these assays?
Pf Dd2 inh: -88.0*; C diff growth: -4.0; T cruzi growth: 74.3

How did C/C=C/c1ccc2c(c1)[C@@H]1[C@@H](CCN1S(=O)(=O)c1ccccc1C)[C@H](CO)N2 do in these assays?
Pf Dd2 inh: -85.6*; C diff growth: 5.9

Results for O=C(C1CCCC1)N1CC(=O)N2[C@H](CO)[C@@H](c3ccc(-c4cccnc4)cc3)[C@@H]2C1 ?
Pf Dd2 inh: 6.0; C diff growth: -2.2

Results for CCCc1cn(CC[C@@H]2CC[C@@H](NS(=O)(=O)c3ccc(-c4ccccc4)cc3)[C@H](CO)O2)nn1 ?
Pf Dd2 inh: -93.3*; C diff growth: -2.4; T cruzi growth: 59.3
